The text below walks through data of PubChem BioAssay AID2685 (National Center for Advancing Translational Sciences (NCATS), 2010).

Among all 320,000 compounds or so, about 2,100 (0.66%) were called active. Inconclusive results (about 53%) are left out. The call rests on the fitted dose curve; in most records, active means well fitted inhibition curve with a large enough effect in the signal ratio, with a control signal flat (not every such curve was filed as active); inconclusive means small, poorly fitted or top-dose-only effect, or effect the other way, or a change in a side signal; inactive means flat fitted curve, though single readings scatter; the % refers to the signal ratio. Only a selection was taken, and actives are over-represented in it overall.
Potency means the concentration at half of the fitted maximal effect.

A short description of this test: qHTS Assay for Lipid Storage Modulators in Drosophila S3 Cells.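 On cell number change: cells counted by Cell Tracker Red CMTPX staining in the red channel.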 On lipid storage change, negative = inhibition: on the % scale 0 is the no-effect control and ±100 the full control effect. The conditions noted are these: BODIPY lipid droplet fluorescence, 18-24 h, cells fed with added oleic acid; cell number change: measured here: cell count max response; series mostly up to 46.1 µM; lipid storage change, negative = inhibition: at the top concentration. An outline of the steps:
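Drosophila S3 cells loaded with oleic acid (400 uM, as added) and compounds at several concentrations; lipid droplets imaged by 488-nm laser-scanning cytometry, 500–530 nm intensity and object ratio to cell channel. Percent activity normalized to 20 uM Triacsin C.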
Background: qHTS replaces the single test concentration by a dilution series.
In the case of `O=C(Nc1ccncc1)C1CCN(S(=O)(=O)c2cccc(C(F)(F)F)c2)CC1`, the “lipid storage change, negative = inhibition” value was 9.54% (inactive) and the cell number change was -3.08%.
Regarding `CCCN1CCN(C(=O)c2nn(-c3ccc(OC)cc3)c(=O)c3c2c2ccccc2n3C)CC1`, the “lipid storage change, negative = inhibition” value is -0.752% (inactive) and the cell number change amounted to -5.33%.
`O=c1c([N+](=O)[O-])c(N2CCOCC2)c2ccccc2n1-c1ccccc1`: the “lipid storage change, negative = inhibition” value was 14.5% (inactive) and the cell number change turned out to be 8.53%.
On the same counts, the results for `CCn1c(=O)cc(OCC(=O)Nc2ccc(C)cn2)c2ccccc21` are 23.2% (inactive) and 8%.
`Cc1cccc(C(=O)Nc2ccc(C(=O)/C=C/c3ccncc3)cc2)c1`: the Potency was 6.51 µM (active) and the cell number change was -3.72%.
`CCOC(=O)c1n[nH]c(=O)c2ccccc12`: the “lipid storage change, negative = inhibition” value was 6.78% (inactive) and the cell number change worked out at -14.5%.
On the same counts, the results for `CCCN1CN(Cc2ccccc2)CC2=C1CC(C)(C)CC2=O` are -10.6% (inactive) and -2.17%.
`O=C(CCC1CCCN(C(=O)c2ccc3c(c2)OCO3)C1)N1CCN(c2ccccn2)CC1` (centres undefined): the outcome was inactive and the cell number change was -1.56%.
In the case of `Cc1[nH]n(-c2ccc(Cl)cc2)c(=O)c1N=Nc1cccnc1`, the “lipid storage change, negative = inhibition” value is 2.79% (inactive) and the cell number change worked out at 8.32%.
On the same counts, the results for `CCC(C)[C@@H](N)C(=O)N/N=C/c1cccc2nccnc12` (some centres undefined) are -5.79% (inactive) and -7.62%.
On the same counts, the results for `Cc1ccc(NC(=O)c2c(C)nn(-c3ccccc3)c2Cl)c(C)c1` are 1.17% (inactive) and -13.2%.
For `COCCN1Cc2cccc(C(=O)NC(C)CCc3ccco3)c2C1=O` (centres undefined), in that order: 7.18% (inactive) and 4.03%.
In the case of `CC(=O)N1CCc2cc(S(=O)(=O)CCC(=O)N3CCN(c4ccccn4)CC3)ccc21`, the “lipid storage change, negative = inhibition” value is 11.4% (inactive) and the cell number change amounted to 3.02%.
On the same counts, the results for `CC(C)c1onc(C(=O)N2CCOCC2)c1[N+](=O)[O-]` are 2.21% (inactive) and -0.564%.
For `CCN(CC)c1ccc(C(=O)OCC(=O)Nc2cc3oc4ccccc4c3cc2OC)cc1`, in that order: 9.28% (inactive) and -0.812%.
As for `Cc1ccccc1OCC(=O)Nc1c2c(nn1C(C)(C)C)CS(=O)(=O)C2`, the “lipid storage change, negative = inhibition” value is -10.3% (inactive) and the cell number change is -4.53%.
For `CCCOc1ccccc1/C=C1\SC(N)=NC1=O`, the “lipid storage change, negative = inhibition” value was 11.7% (inactive) and the cell number change turned out to be 13.8%.
`Cc1cc(Cl)c2oc(C(=O)N(C)CCc3cnn(C)c3)c(C)c2c1`: the molecule was classed as inactive and the cell number change was -0.298%.
Take `Cn1c(=O)c2c(nc(NCCCO)n2C/C=C/c2ccccc2)n(C)c1=O`: the Potency is 9.2 µM (active) and the cell number change is -27.3%.
Regarding `CCCN(CC(=O)Nc1ccccc1C)C(=O)c1ccc(-c2ccc([N+](=O)[O-])cc2)o1`, the Potency is 11.6 µM (active).
In the case of `COc1cccc2oc3cc(C#Cc4ccccn4)ccc3c(=O)c12`, the Potency was 18.4 µM (active) and the cell number change was -23%.
For `O=C(CSc1ccc(Cl)cc1)Nc1ncccn1`, the “lipid storage change, negative = inhibition” value was -22.8% (inactive) and the cell number change is 8.97%.
For `CCc1cccc(NC(=O)c2ccc3c(=O)n4c(nc3c2)CCCCC4)c1`, in that order: 5.18% (inactive) and -2.31%.
For the molecule `O=S1(=O)c2ccccc2Nc2ccccc21`, the result was inactive and the cell number change came out at 5.2%.
On to `COC(=O)C1CCN(C(=O)C23CCC(C)(C(=O)O2)C3(C)C)CC1` (centres undefined), for which the “lipid storage change, negative = inhibition” value is -21.8% (inactive).
For `Cc1cc(C)n(-c2nnc(C)c(=O)[nH]2)n1`, the “lipid storage change, negative = inhibition” value is 4.01% (inactive).
On to `Cc1cc(=O)oc2cc(OCc3ccc(C(=O)OCC(=O)NC4CCS(=O)(=O)C4)cc3)ccc12` (centres undefined), for which the “lipid storage change, negative = inhibition” value was 6.62% (inactive) and the cell number change was 8.28%.
For `Cc1ccccc1CS(=O)(=O)CCC(=O)NCc1ccccn1`, the “lipid storage change, negative = inhibition” value was -5.48% (inactive) and the cell number change is -19.8%.
For `CCC(CC)C(=O)NCCc1cc2ccc(C)c(C)c2[nH]c1=O`, the outcome was inactive.
For `Cc1ccc2[nH]c(=O)c(CN(C)C(=O)c3cccs3)cc2c1`, the “lipid storage change, negative = inhibition” value is -3.04% (inactive) and the cell number change is -11.8%.
For the molecule `O=C(CCN1C(=O)/C(=C/c2cccs2)SC1=S)Nc1ccccc1O`, the Potency is 3.66 µM (active) and the cell number change was 13.5%.
On to `COc1cc(NC(=O)c2ccc([N+](=O)[O-])cc2)c(OC)cc1NC(=O)CC(C)C`, for which the molecule was called inactive and the cell number change was 14.3%.
Take `Cc1ccc(SCC(=O)OCc2csc(CC(=O)Nc3ccccc3C)n2)cc1C`: the molecule was classed as inactive and the cell number change is -3.61%.
On to `COc1ccc(C)cc1NC(=O)c1ccccc1NS(=O)(=O)c1ccc(Cl)s1`, for which the “lipid storage change, negative = inhibition” value was 9.92% (inactive).
Consider `Cc1ccc(NC(=O)CSc2nnc(-c3ccncc3)s2)cc1`, for which the “lipid storage change, negative = inhibition” value is 37.9% (inactive) and the cell number change is 5.56%.
`CCOc1cc(/C=C(\C#N)c2nc3ccccc3[nH]2)ccc1OC(C)C(=O)O` (centres undefined): the “lipid storage change, negative = inhibition” value was 3.1% (inactive) and the cell number change came to 5.37%.
For the molecule `CC[C@@H]1CC=C[C@H]2[C@H]1C(=O)N(Cc1ccccc1)[C@H]2c1ccc2ccccc2c1`, the “lipid storage change, negative = inhibition” value was 3.66% (inactive).
Regarding `CCOCCCNC(=S)N(Cc1ccccc1)Cc1nc2ccccc2c(=O)[nH]1`, the Potency was 0.92 µM (active) and the cell number change was 5.59%.
Turning to `O=C(c1ccccc1)N1CCC(CC2CC(c3cccc(Br)c3)=NO2)(C(=O)NCC2CCCCC2)CC1` (centres undefined), the “lipid storage change, negative = inhibition” value was -12% (inactive) and the cell number change is 21.3%.
For `CCc1ccc(-n2c(C)cc(/C=N/NC(=O)OC)c2C)cc1`, in that order: 7.36% (inactive) and -6.79%.
Consider `CCOC(=O)C1(Cc2cccc(Cl)c2)CCCN(C(=O)c2cc(CC)on2)C1` (centres undefined), for which the Potency is 2.31 µM (active) and the cell number change was -22.9%.
As for `O=C(Nn1c(=O)[nH]c2ccsc2c1=O)c1ccccc1`, the “lipid storage change, negative = inhibition” value is -5.8% (inactive) and the cell number change was -16.2%.
For `Cc1cc(C)nc(NS(=O)(=O)c2ccc(NC(=O)COc3ccccc3F)cc2)n1`, the “lipid storage change, negative = inhibition” value was 13.6% (inactive) and the cell number change was 12.7%.
Regarding `O=C(NC1CCN(S(=O)(=O)c2ccc(F)cc2)CC1)C1CCCCC1`, the Potency was 5.17 µM (active) and the cell number change was -18.1%.
Take `COCCN=c1scc(-c2ccc3c(c2)NC(=O)CO3)n1/N=C(\C)c1ccc(O)cc1`: the “lipid storage change, negative = inhibition” value is 2.86% (inactive) and the cell number change was 3.12%.
